In the library only some 0.39% were active in any assay of this set; here they are far more common.
USP2a inh – inhibitors of human ubiquitin-specific protease USP2a; 330,000 compounds, 0.01% hits; O75604; Potency, µM (top dose mostly 38.3 µM), for inactives: at the highest dose activity change, negative = inhibition, usual class: inhibitors; USP2 core, Ub-CHOP2 coupled fluorogenic reporter, 485/531;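 note: plate controls were DMSO wells for no effect and full inhibition by NEM control for full effect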
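Cell-free coupled assay: 10nM USP2 core preincubated 30min RT with compound in Tris-HCl pH 8.0/CaCl2/CHAPS buffer, then 25nM Ub-CHOP2 and 25nM reporter substrate; fluorescence (Ex 485/Em 531) read after 60min RT, normalized to NEM inhibition, concentration-response curves fitted.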
Tb PFK inh – blocks T. brucei phosphofructokinase; O15648; Potency, µM (highest dose often 57.5 µM), for inactives: at the top dose activity, negative = inhibition, usual class: inhibitors; 330,000 compounds, 0.17% hits; T. brucei PFK, ADP-Glo luminescence;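 note: 0% = uninhibited 1x PFK enzyme wells and -100% = no-enzyme wells; nearly all actives have a fitted effect of over 60% in size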
Target sequence (O15648 whole entry, looked up): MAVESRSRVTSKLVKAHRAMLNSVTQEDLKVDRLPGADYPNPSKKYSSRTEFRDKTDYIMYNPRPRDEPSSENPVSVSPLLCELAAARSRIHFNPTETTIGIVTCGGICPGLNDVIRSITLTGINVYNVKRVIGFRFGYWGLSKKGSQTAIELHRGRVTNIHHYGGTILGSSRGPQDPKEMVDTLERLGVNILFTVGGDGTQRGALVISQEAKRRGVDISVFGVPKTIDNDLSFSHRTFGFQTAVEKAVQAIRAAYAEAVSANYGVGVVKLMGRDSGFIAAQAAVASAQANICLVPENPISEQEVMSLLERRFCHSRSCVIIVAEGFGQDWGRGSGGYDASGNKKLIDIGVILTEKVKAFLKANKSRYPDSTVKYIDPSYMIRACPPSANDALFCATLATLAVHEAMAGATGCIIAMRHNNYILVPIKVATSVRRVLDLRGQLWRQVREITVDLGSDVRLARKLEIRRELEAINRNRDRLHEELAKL
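Activity is normalized to no-enzyme wells (full inhibition) and 1.25 nM enzyme wells (no inhibition). Reaction: 0.5 mM F6P, 0.1 mM ATP, 45 min RT, ADP-Glo luminescence; concentration-response curves fitted and classed by quality.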
p53 reactivator – re-activators of mutant p53 | H1299 p53-A138V BP100-luciferase reporter, luminescence, 24 h | AID 504706 | Potency, µM (doses to about 92.2 µM), for inactives: at the top dose activity change, positive = activation, usual class: activators | 320,000 compounds, 0.063% hits; note: % of control where 0% means no effect; nearly all actives have a fitted effect of over 45% in size
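p53-null H1299 cells stably carrying temperature-sensitive p53-A138V and a BP100-luciferase reporter were pinned with compounds (4-point, 1:5 series) and held 24 hrs at 37 deg C. Luminescence was read 10 min after detection reagent.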
GLS inh – blocks human kidney-isoform glutaminase activity; O94925; GLS enzymatic activity, qHTS titration; Potency, µM (doses to about 45.5 µM), for inactives: at the highest dose activity change, negative = inhibition, most hits filed as inhibitors; 410,000 compounds, 0.21% hits; note: % is set by controls: 0 for no effect and ±100 for the full control effect
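Read-out is an Amplex red fluorescence increase coupled through glutamate oxidase and HRP, measured before and after 30 min room-temperature incubation. hKGA is in 45 mM KH2PO4 (pH 8.2) with 0.02% Tween-20; glutamine added as 1mM solution.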
The depositor's hits bear a star; ? = inconclusive; · = no result given; [ ] = another dose, or the depositor's remark. Calls come from the whole dose curve; as a rule, active = well fitted curve in the direction sought with a large enough effect; inconclusive = small, poorly fitted or top-dose-only effect, or another doubt; inactive = no such curve, though single readings can be large; an effect the other way counts as inactive or inconclusive. Potency is the fitted concentration of half-maximal effect.

SMILES	USP2a inh	Tb PFK inh	p53 reactivator	GLS inh
O=C1/C(=C\c2ccco2)CCC/C1=C\c1ccco1	3%	?	25µM*	3%
Cc1cc(SCC(=O)NCc2ccc(Cl)cc2)nc(=O)[nH]1	·	·	·	-10%
O=S(=O)(NCC(c1cccs1)S(=O)(=O)c1ccccc1)c1ccc(F)cc1 (stereo not given)	·	·	·	-7%
CCn1cc(-c2ccnc3cc(C(=O)O)nn23)c(C)n1	-1%	-6%	1%	0%
CCOC(=O)N1CCC(N(C(=O)Nc2ccc(Cl)c(Cl)c2)C(C)CC)CC1 (stereo not given)	3%	24µM*	3%	3%
Cn1c(N)c(C(=O)COC(=O)c2cc(-c3ccco3)nc3ccccc23)c(=O)n(Cc2ccccc2)c1=O	-1%	11%	-5%	·
C(=N\Nc1nc2ccccc2[nH]1)/c1c[nH]c2ccccc12	0%	0%	25µM*	13µM*
COc1cccc2sc(NNC(=O)COc3ccccc3)nc12	2%	-8%	0%	-2%
FC(F)(F)c1cccc(N2CCN(Cc3nnc(-c4ccc5c(c4)OCO5)o3)CC2)c1	·	·	·	4%
COc1ccc2cc(CNc3ccc(C)cc3)c(=O)n(CC(=O)Nc3ccc(C)cc3Cl)c2c1	·	·	·	13µM*
O=C(c1ccc(=O)oc1)N1CCCc2ccccc21	1%	?	?	16µM*
CCOC(=O)C1=C(C)N=c2s/c(=C\c3ccc(OCC(=O)O)cc3)c(=O)n2C1c1ccccc1 (stereo not given)	-3%	7%	·	5%
CC(=O)Nc1ccc2c(=O)n(-c3ccccc3)sc2c1	·	·	·	6.3µM*
CCOc1ccc(NC(=O)c2nnn(-c3ccc(F)c(Cl)c3)c2C)cc1	·	·	·	3%
Cn1c(C(=O)NCCc2ccccc2)cc2cc(S(=O)(=O)N3CCCCC3)ccc21	·	·	·	4%
Cc1oc2ccc(O)c(CN3CCN(C)CC3)c2c1C(=O)Nc1cccc(Cl)c1C	·	·	·	7%
COc1ccc2cc(CNc3ccc(C)cc3)c(=O)n(CC(=O)Nc3cccc(Cl)c3C)c2c1	·	·	·	-7%
CCCC(=O)c1ccc(N2CCCCCC2)c(F)c1	2%	-1%	40µM*	10%
CC(C)c1ccc(CNc2nc(-c3ccco3)nn2C(=O)c2ccc([N+](=O)[O-])cc2)cc1	·	·	·	9%
Cc1cc2nc3s/c(=C/c4ccc(-c5ccccc5C(=O)O)o4)c(=O)n3c2cc1C	-1%	4%	-2%	?
O=C(O)COc1ccc2c(c1)O/C(=C\c1ccco1)C2=O	0%	1%	5%	10µM*
Fc1cccc(Cl)c1CNc1ccc(N2CCCC2)cc1	1%	5%	-6%	7.9µM*
Cc1ccccc1Cn1c2ccccc2c2cnn(CC(=O)NCCCc3ccccc3)c(=O)c21	·	·	·	2%
COc1ccc(C2=CC(=O)C[C@H](c3ccc(OC)cc3)C2)cc1	5%	25%	17%	-7%
O=C(O)c1cccc(-n2cccc2/C=C/[N+](=O)[O-])c1	-2%	-21%	7%	10µM*
SMILES	USP2a inh	Tb PFK inh	p53 reactivator	GLS inh
CN(c1ccccc1)S(=O)(=O)c1cccc(C(=O)NCCc2ccc(O)c(O)c2)c1	1%	?	-3%	3.5µM*
O=c1c2c([N+](=O)[O-])cc([N+](=O)[O-])cc2sn1-c1ccc(Br)cc1	5%	?	18%	11µM*
O=C(Nc1ccc2c(c1)OCCO2)c1ccccc1F	1%	-10%	15%	?
Cc1cc(C(c2nnnn2Cc2ccccc2)N2CCOCC2)c(C)n1-c1ccc2c(c1)OCO2 (stereo not given)	-10%	3%	32µM*	-10%
COc1ccc(/C=C2\CCn3c2nc2cc(C(=O)O)ccc2c3=O)cc1OC	1%	1%	-3%	?
COc1ccc(-c2ccc3c(c2)C2CC3CCN2)cc1 (stereo not given)	·	·	·	16µM*
O=C(N/N=C/c1ccc(O)cc1O)c1ccncc1	0%	3%	14%	13µM*
O=C(N/N=C/c1cc(Cl)cc([N+](=O)[O-])c1O)NC12CC3CC(CC(C3)C1)C2	2%	-3%	6%	8.9µM*
CCc1ccc(NCc2cc3cc4c(cc3n(CC(=O)Nc3ccc(OC)cc3)c2=O)OCO4)cc1	·	·	·	-8%
CC(=O)Nc1cc(C(=O)OCC(=O)c2ccc(Cl)cc2Cl)ccc1C	1%	-1%	8%	-1%
Cc1ccc(NNC(=O)C(O)(c2cccc(C(F)(F)F)c2)c2cccc(C(F)(F)F)c2)cc1	3%	0%	-17%	17%
O=c1c2ccccc2sn1-c1cccc(Cl)c1	·	·	·	7.9µM*
CC(C)(C)c1csc(NC(=O)c2ccccc2O)n1	-4%	4%	-15%	3%
CC1=NN(C(N)=S)C(=O)C1N=Nc1ccc(O)cc1 (stereo not given)	-2%	4%	4%	?
CCOc1cc(/C=N/NC(=O)N/N=C/c2ccc(O)c(OCC)c2)ccc1O	·	·	·	8.9µM*
Cc1ccc2nc(-c3ccsc3)c(NC3CCCC3)n2c1	7%	-7%	5%	1.6µM*
Cc1ccc(-n2c3c(cc(-c4nc(-c5ccc(Cl)cc5)cs4)c2=O)C(=O)CC(C)(C)C3)cc1C	·	·	·	-16%
Cc1ccc(-c2c[n+](Cc3ccc(Cl)cc3)c3n2CCC3)cc1	11%	?	-5%	-1%
Cc1ccc(C)c(Cn2nnc(C(=O)NCc3ccc(Cl)cc3Cl)c2N)c1	·	·	·	-2%
CC(=O)O[C@H]1CC[C@@]2(C)C(=CCC3C2CC[C@]2(C)C(c4cccnc4)=CCC32)C1 (stereo not given in full)	·	·	·	-1%
CCOc1ccccc1NC(=O)Cn1c(=O)n(CCCC(=O)NCCc2ccc(C)cc2)c(=O)c2ccccc21	·	·	·	-11%
CN(N=Cc1ccccc1)C(=S)Nc1ccccc1	·	·	·	16µM*
CCn1c2ccccc2c2c3ncc4cccn4c3ccc21	1%	0%	28µM*	3%
COc1ccc(/C=C/C(=O)O)cc1	1%	12%	1%	2%
Cc1cccc(C(=O)NNS(=O)(=O)c2ccccc2)c1O	-2%	-3%	2%	6.3µM*
SMILES	USP2a inh	Tb PFK inh	p53 reactivator	GLS inh
Cc1ccccc1Cn1c(=O)c2c(nc3n2CCN3Cc2ccco2)n(C)c1=O	·	·	·	7.9µM*
CC(C)(C)c1csc(NNC(=O)c2ccc(Br)cc2)n1	-6%	-2%	?	5µM*
CCc1ccc(NCc2cc3cc4c(cc3n(CC(=O)Nc3cccc(OC)c3)c2=O)OCO4)cc1	·	·	·	10µM*
NC[C@@H]1O[C@H](OC2[C@@H](CO)O[C@@H](OC3[C@H](O)[C@H](N)C[C@H](N)[C@H]3OC3O[C@H](CO)[C@@H](O)[C@H](O)[C@@H]3N)[C@H]2O)C(N)[C@H](O)[C@@H]1O (stereo not given in full)	·	·	·	-1%
O=S1(=O)CC(N2CC=CC2)CN1C1CCCCC1 (stereo not given)	·	·	·	11µM*
COc1cc2c(cc1OC)C1O[C@](CCCCN3C(=O)c4ccccc4C3=O)(C2)OC2=C1C(=O)CC(C)(C)C2	2%[7.66 µM]	2%[11.5 µM]	·	·
Cc1ccc(C(=S)NCS(=O)(=O)c2ccc(C)cc2)cc1	2%	27µM*	1%	1%
Cc1ccc(C(=O)/C=C/c2ccc(F)cc2)o1	1%	0%	45µM*	8%
CN1CCN(C2CN(C3CCCCC3)S(=O)(=O)C2)CC1 (stereo not given)	·	·	·	0%
CCOC(=O)C1Nc2ccc(C(=O)O)cc2C2C=CCC12 (stereo not given)	1%	-27%	3%	3.2µM*

Assay outcomes: PubChem, National Center for Advancing Translational Sciences (NCATS)
